Among the data in PubChem BioAssay (EPA / NIEHS) are AC50 and outcome values, retold here.

Active and inactive are the calls of the source. The calls were made as follows: active = hit-call score of the fitted dose curve at least 0.9, where 1 is the maximum; inactive = score below 0.9.

The nature of experiment [1]: ATG_E_Box_CIS: Attagene CIS-FACTORIAL HepG2 Assay for human Enhancer Box (E-box) (AID 2282936). To be noted: HepG2 E-box cis-reporter transcription, actives raise or lower the signal. In short, it runs like this: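 DMSO served as negative control and baseline for bidirectional fitting. Human hepatoma HepG2 cells, transiently transfected with cis-reporter constructs, were dosed 24 h; reporter mRNA read by RT-PCR and capillary electrophoresis.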

Experiment [2] can be described thus: ATG_M_61_CIS: Attagene CIS-FACTORIAL HepG2 Assay for M61 Transcription Factor (Internal Marker) (AID 2282937). To be noted: HepG2 Attagene CIS-FACTORIAL M61 internal marker reporter; actives raise or lower the signal. In short, it runs like this:
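This endpoint serves as an internal background control within a multiplexed HepG2 cis-reporter panel. Cells are exposed for 24 h; reporter mRNA is amplified, fluorescently labelled and sized by capillary electrophoresis, with DMSO as negative control.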

Experiment [3] can be described thus: ATG_EGR_CIS: Attagene CIS-FACTORIAL HepG2 Assay for human Early Growth Response 1 (EGR1) (AID 2282938). To be noted: HepG2 Attagene CIS-FACTORIAL EGR reporter mRNA; actives raise or lower the signal. In short, it runs like this:
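HepG2, transient MRTU transfection (cis promoters), 24 h compound. RNA → RT (oligo-dT) → PCR → 6-FAM labelling → HpaI cut → CE fluorescence. Bidirectional fit, DMSO baseline.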

Experiment [4] can be described thus: ATG_M_19_CIS: Attagene CIS-FACTORIAL HepG2 Assay for M19 Transcription Factor (Internal Marker) (AID 2282939). To be noted: HepG2 Attagene CIS-FACTORIAL M19 internal marker reporter; actives raise or lower the signal. In short, it runs like this: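 Signals come from fluorescence of labelled reporter-specific PCR fragments resolved by capillary electrophoresis, following 24 h treatment of HepG2 cells transfected with cis-promoter reporter units; activity was fitted in both directions relative to DMSO.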

The nature of experiment [5]: ATG_ERE_CIS: Attagene CIS-FACTORIAL HepG2 Assay for Estrogen Response Element (ERE) (AID 2282940). Conditions: HepG2 ERE cis-reporter, Attagene RNA transcript; actives raise or lower the signal. In short, it runs like this:
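Fluorescence of capillary-separated, FAM-labelled reporter cDNA fragments indicates reporter mRNA levels in HepG2 cells exposed to chemicals for 24 h. Transient transfection with cis-regulated units; data fitted in both directions against DMSO.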

Experiment [6] can be described thus: ATG_Ets_CIS: Attagene CIS-FACTORIAL HepG2 Assay for human Erythroblast Transformation Specific (ETS) (AID 2282941). To be noted: HepG2 ETS cis-reporter transcription, actives raise or lower the signal. The essentials: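 Steps: transfect HepG2 with multiple reporter units; treat compound 24 h; isolate RNA, DNase-treat, reverse-transcribe; PCR-amplify, label with 6-FAM, digest with HpaI; separate by capillary electrophoresis. Activity fitted both directions versus DMSO.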

Experiment [7] addresses Hepatocyte nuclear factor 3-beta (Homo sapiens) (UniProt Q9Y261). Put plainly: ATG_FoxA2_CIS: Attagene CIS-FACTORIAL HepG2 Assay for human Forkhead box A2 (FOXA2) (AID 2282942). To be noted: HepG2 cis-reporter transcription factor activity, 24 h; actives raise or lower the signal. In short, it runs like this:
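Cells: HepG2, transient multiplex reporter transfection. Exposure 24 h. Detection: reporter-specific RT-PCR, fluorescent labelling, restriction digest, capillary electrophoresis. Analysis: bidirectional curve fit, DMSO as negative control.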

The nature of experiment [8]: ATG_FoxO_CIS: Attagene CIS-FACTORIAL HepG2 Assay for human Forkhead box O (FoxO) (AID 2282943). Conditions: HepG2 Attagene cis-reporter, FoxO element, mRNA; actives raise or lower the signal. In short, it runs like this:
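HepG2, transient MRTU transfection (cis element, endogenous TFs). Dose 24 h. TriZol RNA → oligo(dT) RT → PCR → 6-FAM primer extension → HpaI cut → CE. Gain/loss vs DMSO.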

A short description of experiment [9]: ATG_GATA_CIS: Attagene CIS-FACTORIAL HepG2 Assay for human GATA Binding Protein (AID 2282944). To be noted: HepG2 GATA cis-element reporter, Attagene multiplex mRNA; actives raise or lower the signal. In short, it runs like this: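 After transfecting HepG2 cells with multiple cis-regulated reporter units, chemicals are dosed for 24 h; isolated RNA undergoes RT-PCR and fluorescent labeling before capillary electrophoresis, with activity expressed against DMSO.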

Experiment [10] can be described thus: ATG_GLI_CIS: Attagene CIS-FACTORIAL HepG2 Assay for human Zinc Finger Protein GLI1 (AID 2282945). To be noted: HepG2, Attagene cis-factorial reporter mRNA, GLI element; actives raise or lower the signal. The essentials: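 Bidirectional curve fits relative to DMSO, using reporter mRNA levels from RT-PCR plus capillary electrophoresis. Cells were HepG2 transiently carrying cis-regulated reporter constructs, harvested 24 h after dosing.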

Experiment [11] is described as follows: ATG_GRE_CIS: Attagene CIS-FACTORIAL HepG2 Assay for human Glucocorticoid Response Elements (GRE) (AID 2282947). To be noted: HepG2 GRE cis-reporter, Attagene multiplex mRNA; actives raise or lower the signal. The essentials:
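Assay uses human hepatoma HepG2 cells transfected with cis-promoter reporter units, exposed 24 h. mRNA from reporters detected by RT-PCR plus capillary electrophoresis; DMSO serves as negative control and baseline.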

Experiment [12] can be described thus: ATG_ISRE_CIS: Attagene CIS-FACTORIAL HepG2 Assay for human Interferon Regulatory Factor 1 (IRF1) binding to an Interferon-Stimulated Response Element (ISRE) (AID 2282948). To be noted: HepG2 ISRE cis-reporter (Attagene), mRNA transcription readout; actives raise or lower the signal. The essentials:
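Transfected HepG2 (multiple reporter transcription units, cis elements) dosed 24 h. RNA → oligo(dT) RT → PCR → 6-FAM primer extension → HpaI → CE. DMSO = negative control/baseline.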

Experiment [13] is described as follows: ATG_M_32_CIS: Attagene CIS-FACTORIAL HepG2 Assay for M32 Transcription Factor (Internal Marker) (AID 2282949).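 Also: background control marker of the multiplexed CIS panel rather than a real target.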 Conditions: HepG2 Attagene cis-factorial M32 reporter, mRNA; actives raise or lower the signal. In short, it runs like this:
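Internal background marker read-out: RT-PCR/capillary electrophoresis fluorescence of reporter transcripts from transiently transfected HepG2 cells after 24 h chemical exposure. Activity fitted bidirectionally relative to DMSO negative control.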

The nature of experiment [14]: ATG_M_06_CIS: Attagene CIS-FACTORIAL HepG2 Assay for M06 Transcription Factor (Internal Marker) (AID 2282950). Conditions: HepG2 Attagene CIS-FACTORIAL M06 internal marker reporter; actives raise or lower the signal. The essentials:
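HepG2 liver cells, 24 h exposure. Reporter transcripts from transfected cis-element constructs quantified by RT-PCR/capillary electrophoresis fluorescence. Bidirectional curve fit against DMSO.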

The target of experiment [15] is Heat shock factor protein 1 (Homo sapiens) (UniProt Q00613). Put plainly: ATG_HSE_CIS: Attagene CIS-FACTORIAL HepG2 Assay for human Heat Shock Transcription Factor 1 (HSE) (AID 2282953). Conditions: HepG2 HSE cis-reporter, Attagene RNA transcription; actives raise or lower the signal. The essentials: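 Endogenous transcription factor activity captured via cis-promoter reporter units transfected into HepG2; treatment lasted 24 h. Fluorescence intensity of reporter fragments analysed with bidirectional curve fitting, DMSO baseline.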

Experiment [16] can be described thus: ATG_MRE_CIS: Attagene CIS-FACTORIAL HepG2 Assay for human Metal Responsive Element (MRE) (AID 2282954). Conditions: HepG2 MRE cis-reporter transcription, Attagene multiplex; actives raise or lower the signal. The essentials:
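After a 24 h chemical exposure, transiently transfected HepG2 cells yield RNA whose reporter sequences are amplified, FAM-labelled and sized by capillary electrophoresis. Curves are fitted bidirectionally relative to DMSO.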

Experiment [17] concerns the target Hypoxia-inducible factor 1-alpha (Homo sapiens) (UniProt Q16665). In words: ATG_HIF1a_CIS: Attagene CIS-FACTORIAL HepG2 Assay for human Hypoxia Inducible Factor 1 (HIF1A) (AID 2282951). Conditions: HepG2 Attagene cis-factorial HIF1a reporter transcription; actives raise or lower the signal. The essentials: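 HepG2, transient cis-reporter library, 24 h dosing. RNA → RT (oligo dT) → PCR → 6-FAM primer extension → HpaI → CE. Bidirectional curve fit vs DMSO.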

Experiment [18] deals with Hepatocyte nuclear factor 6 (Homo sapiens) (UniProt Q9UBC0). Put plainly: ATG_HNF6_CIS: Attagene CIS-FACTORIAL HepG2 Assay for human Hepatocyte Nuclear Factor 6 (HNF6) (AID 2282952). To be noted: HepG2 Attagene cis-factorial HNF6 reporter transcription; actives raise or lower the signal. The essentials: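 Cells are HepG2 carrying transiently transfected cis-promoter reporter units. Treatment lasts 24 h, after which reporter transcripts are reverse-transcribed, amplified, FAM-labelled and sized by capillary electrophoresis. DMSO serves as baseline.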

The nature of experiment [19]: ATG_PBREM_CIS: Attagene CIS-FACTORIAL HepG2 Assay for human Phenobarbital-responsive Enhancer Module (PBREM) (AID 2282955). To be noted: HepG2 PBREM cis-reporter, Attagene multiplexed transcription; actives raise or lower the signal. In short, it runs like this:
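HepG2, transient MRTU transfection, 24 h dosing; RNA → oligo(dT) RT → PCR → 6-FAM extension → HpaI → CE. Bidirectional fit vs DMSO.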

Heat shock factor protein 1 (Homo sapiens), sequence (Q00613 whole entry, looked up, the tested form may be a part): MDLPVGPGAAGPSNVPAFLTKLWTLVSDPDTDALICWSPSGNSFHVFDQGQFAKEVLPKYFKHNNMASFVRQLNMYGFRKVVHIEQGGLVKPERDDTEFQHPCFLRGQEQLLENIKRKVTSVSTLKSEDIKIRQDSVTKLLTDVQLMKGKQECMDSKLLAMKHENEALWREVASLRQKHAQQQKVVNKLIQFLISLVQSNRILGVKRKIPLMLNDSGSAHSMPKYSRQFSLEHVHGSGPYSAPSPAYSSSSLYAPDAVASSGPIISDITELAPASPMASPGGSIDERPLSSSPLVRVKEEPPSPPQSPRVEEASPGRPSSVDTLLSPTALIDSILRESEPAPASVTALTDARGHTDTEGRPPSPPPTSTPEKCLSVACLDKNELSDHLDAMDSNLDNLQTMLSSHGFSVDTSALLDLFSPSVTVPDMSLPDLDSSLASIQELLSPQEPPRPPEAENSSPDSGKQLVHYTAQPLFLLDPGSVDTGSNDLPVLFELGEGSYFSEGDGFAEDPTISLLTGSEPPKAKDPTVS
Hypoxia-inducible factor 1-alpha (Homo sapiens), sequence (Q16665 whole entry, looked up): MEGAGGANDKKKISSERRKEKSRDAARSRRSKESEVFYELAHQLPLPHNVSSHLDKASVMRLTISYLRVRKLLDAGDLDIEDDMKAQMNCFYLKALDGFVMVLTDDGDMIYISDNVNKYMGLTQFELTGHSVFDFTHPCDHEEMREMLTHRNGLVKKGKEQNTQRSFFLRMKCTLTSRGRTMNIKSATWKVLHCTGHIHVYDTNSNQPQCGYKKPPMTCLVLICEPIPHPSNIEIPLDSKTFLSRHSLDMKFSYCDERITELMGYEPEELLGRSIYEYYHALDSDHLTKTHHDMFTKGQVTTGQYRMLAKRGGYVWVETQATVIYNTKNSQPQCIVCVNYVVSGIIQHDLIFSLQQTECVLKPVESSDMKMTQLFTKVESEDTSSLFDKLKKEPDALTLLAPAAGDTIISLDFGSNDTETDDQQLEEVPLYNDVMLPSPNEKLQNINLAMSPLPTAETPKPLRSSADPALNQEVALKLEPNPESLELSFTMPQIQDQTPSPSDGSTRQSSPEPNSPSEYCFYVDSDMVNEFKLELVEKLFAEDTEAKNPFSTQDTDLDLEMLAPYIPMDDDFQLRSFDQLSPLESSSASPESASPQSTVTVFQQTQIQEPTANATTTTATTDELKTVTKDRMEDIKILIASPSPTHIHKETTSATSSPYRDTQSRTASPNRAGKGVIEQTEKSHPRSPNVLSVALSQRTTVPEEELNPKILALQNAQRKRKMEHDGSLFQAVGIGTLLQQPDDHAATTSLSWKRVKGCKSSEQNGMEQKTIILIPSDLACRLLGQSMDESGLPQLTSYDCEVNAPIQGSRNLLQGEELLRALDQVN
Hepatocyte nuclear factor 3-beta (Homo sapiens), sequence (Q9Y261 whole entry, looked up): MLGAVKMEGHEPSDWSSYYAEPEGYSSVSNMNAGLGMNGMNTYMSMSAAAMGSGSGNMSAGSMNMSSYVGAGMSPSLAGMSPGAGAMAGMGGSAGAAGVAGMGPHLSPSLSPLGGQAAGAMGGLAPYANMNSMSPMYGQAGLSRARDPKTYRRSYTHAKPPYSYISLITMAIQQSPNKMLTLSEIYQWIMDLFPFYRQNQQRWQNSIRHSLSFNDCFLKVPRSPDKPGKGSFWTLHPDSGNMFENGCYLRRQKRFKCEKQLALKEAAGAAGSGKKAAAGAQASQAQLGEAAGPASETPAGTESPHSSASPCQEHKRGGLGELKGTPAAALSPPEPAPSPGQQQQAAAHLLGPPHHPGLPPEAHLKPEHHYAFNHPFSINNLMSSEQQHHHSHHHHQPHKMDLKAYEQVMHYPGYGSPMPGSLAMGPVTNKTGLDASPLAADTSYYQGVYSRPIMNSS
Hepatocyte nuclear factor 6 (Homo sapiens), sequence (Q9UBC0 whole entry, looked up): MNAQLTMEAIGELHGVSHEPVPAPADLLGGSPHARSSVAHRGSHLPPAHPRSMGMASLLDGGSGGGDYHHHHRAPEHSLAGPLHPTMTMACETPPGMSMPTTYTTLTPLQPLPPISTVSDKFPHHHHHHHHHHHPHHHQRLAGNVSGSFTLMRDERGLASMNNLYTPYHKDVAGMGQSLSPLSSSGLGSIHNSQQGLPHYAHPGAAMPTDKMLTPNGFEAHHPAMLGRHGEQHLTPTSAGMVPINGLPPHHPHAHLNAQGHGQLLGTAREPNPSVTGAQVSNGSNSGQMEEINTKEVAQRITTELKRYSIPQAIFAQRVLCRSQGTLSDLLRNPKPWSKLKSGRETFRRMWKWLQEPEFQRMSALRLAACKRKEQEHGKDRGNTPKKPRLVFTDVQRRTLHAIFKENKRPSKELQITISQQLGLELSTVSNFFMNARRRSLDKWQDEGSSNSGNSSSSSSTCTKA

For `O=C(O)c1ccccc1Nc1cccc(C(F)(F)F)c1`, the concentration at half-maximal activity (AC50) (in general, the concentration giving half of the maximal activity seen) in [1] was 89.2 µM (active); in experiment [16], 100 µM (active). Besides, the outcome in experiment [2], in [3], in experiment [4], in [5], in experiment [6] and in [7] was inactive. Besides, the molecule was called inactive in experiment [8], in experiment [9], in [10], in [11], in experiment [12] and in [13]. In addition, the molecule was classed as inactive in experiment [14] and in [15].

Regarding `C=C(C)c1cccc(C(C)(C)N=C=O)c1`, the result in experiment [1], in [2], in experiment [3], in experiment [4], in [5] and in [6] was inactive. The molecule was classed as inactive in experiment [7], in experiment [8], in [9], in experiment [10], in experiment [11] and in [12]. Moreover, the molecule was called inactive in experiment [14], in [17], in experiment [18], in experiment [15], in experiment [16] and in experiment [19].

Turning to `CCCOC(=O)CCCCC(=O)OCCC`, the outcome in experiment [1], in experiment [2], in experiment [3], in experiment [4], in experiment [5] and in experiment [6] was inactive. In addition, the molecule was called inactive in experiment [7], in [8], in experiment [9], in experiment [10], in experiment [11] and in [12]. In addition, the molecule was called inactive in experiment [14], in experiment [17], in experiment [18], in [15] and in experiment [16].

For `CC1(C)S[C@@H]2[C@H](NC(=O)COc3ccccc3)C(=O)N2[C@H]1C(=O)O`, the outcome in experiment [1], in [2], in experiment [3], in experiment [4], in [5] and in [6] was inactive. The molecule was called inactive in experiment [7], in [8], in experiment [9], in [10], in experiment [11] and in [12]. Also, the molecule was called inactive in experiment [13], in [14], in experiment [18], in [15] and in experiment [16].

With `CC(=O)OCC(=O)[C@@]12N=C(C)O[C@@H]1C[C@H]1[C@@H]3CCC4=CC(=O)C=C[C@]4(C)[C@H]3[C@@H](O)C[C@@]12C`, the result in experiment [1], in experiment [2], in experiment [3], in [4], in [6] and in experiment [7] was inactive. Moreover, the outcome in experiment [8], in [9], in [10], in experiment [12], in [13] and in experiment [14] was inactive. Also, the molecule was called inactive in experiment [17], in experiment [18], in experiment [15], in experiment [16] and in [19]. In addition, the AC50 in [5] was 34.2 µM (active); in experiment [11] it was 0.189 µM (active).

Take `[Cl][Bi]([Cl])([c]1ccccc1)([c]1ccccc1)[c]1ccccc1`: the AC50 in [1] is 3.68 µM (active); in experiment [3], 6.3 µM (active); in [8] it was 4.47 µM (active); in experiment [12], 2.74 µM (active); in experiment [15] it was 5.52 µM (active); in experiment [16], 6.46 µM (active). The outcome in [2], in experiment [4], in experiment [5], in [6], in experiment [7] and in experiment [9] was inactive. Also, the outcome in [10], in experiment [11], in experiment [13], in experiment [14], in experiment [17] and in experiment [19] was inactive.

Take `C=CCOc1c(Br)cc(Br)cc1Br`: the outcome in experiment [1], in experiment [2], in [3], in experiment [4], in [6] and in experiment [7] was inactive. Moreover, the result in experiment [8], in [9], in [10], in experiment [11], in experiment [12] and in experiment [14] was inactive. The call in [17], in [18], in experiment [15], in experiment [16] and in experiment [19] was inactive. The concentration at half-maximal activity (AC50) in [5] was 27.7 µM (active).

For `COc1ccc2nc(N)sc2c1`, the outcome in experiment [1], in experiment [2], in experiment [3], in experiment [4], in experiment [5] and in experiment [6] was inactive. Further, the result in experiment [7], in [8], in experiment [9], in experiment [10], in experiment [11] and in [12] was inactive. Further, the molecule was called inactive in experiment [13], in experiment [14], in [17], in experiment [18], in experiment [16] and in experiment [19].
